Source: PubChem BioAssay AID493114 (The Scripps Research Institute Molecular Screening Center, 2011)
Some of the results follow. The source made the active and inactive calls.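 Rule for the calls: active = mean percent activation across triplicates above a set limit taken from the earlier primary procaspase-3 screen; inactive = the rest.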

These compounds were tested against Caspase-3 (Homo sapiens) (UniProt P42574) (assay: procaspase-3 activators, counter-screen for dual procaspase-3/7 activator project, biochemical, absorbance, PC-3 D3A mutant, human (AID 493114;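 note: 0% = DMSO wells and 100% = DMSO wells with 5 µM added PC-3 D3A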)). Details: recombinant PC-3 D3A, Ac-DEVD-pNA absorbance 405 nm; at 8.5 µM; stronger effect = higher value; 100% = enzyme control; aspartates 9, 28, 175 changed to alanine.
Caspase-3 (Homo sapiens), sequence (P42574 whole entry D9A/D28A/D175A): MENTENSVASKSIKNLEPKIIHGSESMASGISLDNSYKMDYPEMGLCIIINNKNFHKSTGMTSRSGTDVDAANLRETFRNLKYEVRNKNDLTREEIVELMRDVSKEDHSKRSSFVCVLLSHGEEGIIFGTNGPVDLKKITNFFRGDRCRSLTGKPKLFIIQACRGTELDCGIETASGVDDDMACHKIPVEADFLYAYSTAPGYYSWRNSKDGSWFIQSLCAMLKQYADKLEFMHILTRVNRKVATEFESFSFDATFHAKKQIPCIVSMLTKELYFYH

Row | Structure (SMILES) | activation
1 | CCOC(=O)C1(CCOC)CCN(Cc2cc3ccccc3s2)CC1 | 2.49% (inactive)
2 | CNS(=O)(=O)c1cccc(C(=O)NC2CCCc3ccccc32)c1 (stereo not given) | 2.51% (inactive)
3 | COc1ccc(/C=N/Nc2nc3ccccc3c(=O)[nH]2)cc1 | 0.42% (inactive)
4 | CCCCOC(=O)Cn1c(=O)n(CC(=O)OCCCC)c2cc(C)ccc21 | 2.96% (inactive)
5 | COc1ccc(Nc2ncnc3sc(-c4ccccc4)cc23)c(OC)c1 | -22.7% (inactive)
6 | COc1ccc2sc(-c3ccc(S(C)(=O)=O)cc3)c(C#Cc3cncn3C)c2c1 | -29.9% (inactive)
7 | COc1ccc(Nc2ncc(C(=O)N3CCN(c4ccccc4OC)CC3)c3ccccc23)cc1 | 0.74% (inactive)
8 | Nc1cccc2c1C(=O)N(Cc1nnc(-c3ccccc3Br)o1)C2=O | -28.5% (inactive)
9 | Fc1ccc(N2N=C(c3cccs3)CC2c2ccco2)c(F)c1 (stereo not given) | -29.1% (inactive)
10 | O=C1OCCN1C(=O)[C@H]1[C@H](c2ccc(F)cc2)C(c2ccccc2)=NN1c1ccc(Br)cc1 | -28.8% (inactive)
11 | CC(=O)Oc1ccc2c(C)c(CC(C)O)c(=O)oc2c1 (stereo not given) | -29.8% (inactive)
12 | CCN(CC)c1ccc2oc(=O)c(C)nc2c1 | -12.2% (inactive)
13 | CC1(C)Cc2c(C#N)c(SCc3nc4ccccc4[nH]3)nc(N3CCOCC3)c2CO1 | -28.2% (inactive)
14 | COc1ccccc1N=Cc1c(O)c2ccccc2oc1=O | -28.6% (inactive)
15 | COc1ccc(-c2onc3ccc(C(C)=O)cc23)cc1 | -28% (inactive)
